{"source": "PubChem BioAssay AID2521", "about": "(Sanford-Burnham Center for Chemical Genomics, 2010)", "note": "Among all 330,000 compounds or so, about 1,100 (0.33%) were called active.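 How the source made its calls: active means inhibition above about 40% at 20 µM (limit read from the data); inactive means the rest.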 Many of the other results were omitted from the sample, so actives are more common in it than they were."}
{"biological_target": "Apelin receptor (Homo sapiens) (UniProt P35414)", "sequence (P35414 whole entry, looked up)": "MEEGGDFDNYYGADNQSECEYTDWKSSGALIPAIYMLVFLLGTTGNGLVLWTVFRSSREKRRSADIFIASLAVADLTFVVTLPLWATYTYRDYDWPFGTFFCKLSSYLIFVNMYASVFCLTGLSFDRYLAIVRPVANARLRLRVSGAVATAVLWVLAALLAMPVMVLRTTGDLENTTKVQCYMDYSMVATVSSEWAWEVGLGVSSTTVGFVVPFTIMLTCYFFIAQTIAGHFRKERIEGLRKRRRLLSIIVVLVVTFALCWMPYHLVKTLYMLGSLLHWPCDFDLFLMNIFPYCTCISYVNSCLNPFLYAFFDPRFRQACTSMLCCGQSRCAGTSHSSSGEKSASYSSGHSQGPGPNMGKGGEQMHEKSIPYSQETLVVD", "test": "antagonists of human apelin receptor APJ, primary screen, CHO-K1 cells, beta-arrestin complementation, luminescence (AID 2521);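 further: cells challenged with 10 nM apelin-13 agonist together with compound; plate controls were apelin-13 plus DMSO wells for no effect and DMSO wells lacking apelin-13 for full effect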", "settings": "at 20 µM, stronger effect = higher value"}
{"smiles": "Cc1cccc(-n2c(O)c(C=Nc3ccccc3N)c(=O)[nH]c2=O)c1", "inhibition": "55.5% (active)"}
{"smiles": "Cc1c(C(=O)N2CCCc3ccccc32)oc2ccccc12", "inhibition": "6.71% (inactive)"}
{"smiles": "CN(C(=O)COC(=O)Cn1cnc2c1c(=O)n(C)c(=O)n2C)C1(C#N)CCCCC1", "inhibition": "-8.66% (inactive)"}
{"smiles": "C=C(C)C(=O)O[C@H]1C/C(C)=C\\C(=O)/C=C(\\C)[C@H](O)[C@@H]2OC(=O)C(=C)[C@@H]21", "inhibition": "13.2% (inactive)"}
{"smiles": "CN1/C(=c2/s/c(=C3/C(=O)N(c4ccccc4)NC3=Nc3ccccc3)n(C)c2=O)C(C)(C)c2ccccc21", "inhibition": "40.6% (active)"}
{"smiles": "COc1ccccc1OC(C)C(=O)Nc1ccc(S(=O)(=O)Nc2nccs2)cc1", "note": "(configuration not stated)", "inhibition": "5.98% (inactive)"}
{"smiles": "COc1ccc(CCNC(=O)C2CCCN(S(=O)(=O)c3ccc(OC)cc3)C2)cc1", "note": "(configuration not stated)", "inhibition": "12.2% (inactive)"}
{"smiles": "CCOC(=O)[C@H]1CCC[C@@H](NS(=O)(=O)c2ccc(NC(C)=O)cc2)C1", "inhibition": "6.91% (inactive)"}
{"smiles": "NS(=O)(=O)c1ccc(CCNS(=O)(=O)c2cccc3cccnc23)cc1", "inhibition": "-8.92% (inactive)"}
{"smiles": "CC(=O)C1=C(O)C(=O)N(c2ccc(S(N)(=O)=O)cc2)C1c1ccccc1F", "note": "(configuration not stated)", "inhibition": "59% (active)"}
{"smiles": "c1ccc2cc(CCCc3cc4ccccc4cn3)ncc2c1", "inhibition": "9.5% (inactive)"}
{"smiles": "CCO[C@H]1OC(C(=O)O)=C[C@@H](C2CCCCC2)[C@@H]1CCCO", "inhibition": "-6.59% (inactive)"}
{"smiles": "Cc1cc(/C=N/Nc2ccc([N+](=O)[O-])cn2)c(C)n1-c1cccc(C(=O)O)c1", "inhibition": "42.4% (active)"}
{"smiles": "C=CCn1c(N)c(C(=O)OCC(C)C)c2nc3ccccc3nc21", "inhibition": "74.2% (active)"}
{"smiles": "CCOc1cccc2c1OC1(CCCCC1)N1N=C(c3cccnc3)CC21", "note": "(configuration not stated)", "inhibition": "-4.03% (inactive)"}
{"smiles": "O=C(Nc1ccc([N+](=O)[O-])cc1)C1(c2ccccc2)CCOCC1", "inhibition": "4.46% (inactive)"}
{"smiles": "O=C1/C(=C/c2coc3ccc(O)cc3c2=O)SC(=S)N1c1ccccc1", "inhibition": "29.3% (inactive)"}
{"smiles": "COc1cccc(NC(=O)C(=O)c2cn(CC(=O)N3CCOCC3)c3ccccc23)c1", "inhibition": "-7% (inactive)"}
{"smiles": "CCOc1ccc(NS(=O)(=O)c2ccc(Cl)c(C(=O)N(C)Cc3cccnc3)c2)cc1", "inhibition": "6.06% (inactive)"}
{"smiles": "COc1ccc(O)c(/C=N/N=C/c2cccc([N+](=O)[O-])c2)c1", "inhibition": "15.6% (inactive)"}
{"smiles": "Cc1cc(C(F)F)n2nc(C(=O)Nc3ccc(S(=O)(=O)NC45CC6CC(CC(C6)C4)C5)cc3)nc2n1", "inhibition": "10.3% (inactive)"}
{"smiles": "Nc1nc(SCC(=O)NNc2c(Cl)cc(Cl)cc2Cl)n[nH]1", "inhibition": "-14.8% (inactive)"}
{"smiles": "O=C(CCc1nc2ccccc2c(=O)[nH]1)OCC(=O)c1cccc(Cl)c1", "inhibition": "46% (active)"}
{"smiles": "C=CCOc1ccc(/C=C/C(=O)OCC(=O)NC2CCCCCC2)cc1", "inhibition": "-9.63% (inactive)"}
{"smiles": "COc1ccc(NC(=O)CCCC(=O)c2ccccc2)cc1", "inhibition": "-8.49% (inactive)"}
{"smiles": "Cc1cccc(NC(=O)Cc2ccc(Br)cc2)n1", "inhibition": "-4.98% (inactive)"}
{"smiles": "O=C(c1ccc(Cl)s1)N(Cc1nnc(-c2ccccc2Cl)o1)C1CC1", "inhibition": "-57.5% (inactive)"}
{"smiles": "O=C(c1cccc(-n2cccc2)c1)N1CCN(S(=O)(=O)c2ccc(F)cc2)CC1", "inhibition": "-9.43% (inactive)"}
{"smiles": "COc1ccc(/C(C)=N\\NC(=O)c2ccc(-c3ccccc3)cc2)c(F)c1", "inhibition": "8.03% (inactive)"}
{"smiles": "S=C(NNC(=S)NC1CC2CCC1C2)NC1CC2C=CC1C2", "note": "(configuration not stated)", "inhibition": "40.2% (active)"}
{"smiles": "COC(=O)c1ccccc1NC(=O)C1CCN(C(=O)N2CCOc3ccccc32)CC1", "inhibition": "4.33% (inactive)"}
{"smiles": "CN(C)S(=O)(=O)c1cccc(NC(=S)N/N=C/C(=O)c2ccccc2)c1", "inhibition": "41.5% (active)"}
{"smiles": "CN(CC(=O)NCc1cccnc1)S(=O)(=O)c1cc(Cl)ccc1Cl", "inhibition": "-3.77% (inactive)"}
{"smiles": "COc1ccc(CS(=O)/C(Cl)=C(/Cl)C(=O)Nc2ccc(OC)nc2)cc1", "note": "(configuration not stated)", "inhibition": "67.6% (active)"}
{"smiles": "COC(=O)c1sccc1NC(=S)Nc1ccc(C)cc1", "inhibition": "-10.8% (inactive)"}
{"smiles": "COc1cccc(NC(C)=[N+](C)CCNS(=O)(=O)c2ccc(Cl)cc2)c1", "inhibition": "13.5% (inactive)"}
{"smiles": "Oc1ccc(N=Nc2nccs2)c(O)c1", "inhibition": "47.6% (active)"}
{"smiles": "CCOC(=O)CCNC(=O)N1CCCC(C(=O)c2ccccc2SC)C1", "note": "(configuration not stated)", "inhibition": "-13.5% (inactive)"}
{"smiles": "COc1cc2ccccc2cc1C(=O)Nc1nc(C)c(C(C)=O)s1", "inhibition": "1.17% (inactive)"}
{"smiles": "CCCc1nc2oc3c(OCC)ncnc3c2c2c1COC(C)(C)C2", "inhibition": "1.23% (inactive)"}
{"smiles": "Cc1nc2nc(CSc3nc4ccccc4s3)cc(=O)n2[nH]1", "inhibition": "-6.29% (inactive)"}
{"smiles": "O=C(Nc1cc(=O)[nH]c2ncnn12)c1ccccc1Cl", "inhibition": "2.3% (inactive)"}
{"smiles": "CC(C)(C)c1ccc(NC(=O)COC(=O)CCc2nc3ccccc3c(=O)[nH]2)cc1", "inhibition": "9.52% (inactive)"}
{"smiles": "Cc1ccc(N2CCN(S(=O)(=O)c3ccc(F)cc3)CC2)c(C)c1", "inhibition": "17.5% (inactive)"}
{"smiles": "O=C(O)CC1S/C(=N\\N=C/c2ccccc2O)N(c2ccc(O)cc2)C1=O", "note": "(configuration not stated)", "inhibition": "-8.74% (inactive)"}
{"smiles": "CCOC(=O)N/N=C/c1cccnc1", "inhibition": "11.3% (inactive)"}
{"smiles": "COCCn1c(SCC(=O)Nc2ccccc2F)nc2c(c1=O)SCC2", "inhibition": "10.3% (inactive)"}
{"smiles": "Clc1ccc(Cn2ncc3c(NCc4cccnc4)ncnc32)cc1", "inhibition": "-0.393% (inactive)"}
{"smiles": "COc1cccc2sc(Nc3nc(C)c(C(C)=O)s3)nc12", "inhibition": "60.9% (active)"}
{"smiles": "COc1ccc(OC(C)C(=O)Nc2cccnc2)cc1", "note": "(configuration not stated)", "inhibition": "15.8% (inactive)"}
{"smiles": "COc1ccccc1NC(=O)c1c(Br)cnn1C", "inhibition": "-0.0339% (inactive)"}
{"smiles": "CC(=O)C1=C(O)C(=O)N(c2cccnc2)C1c1ccc([N+](=O)[O-])cc1", "note": "(configuration not stated)", "inhibition": "5.89% (inactive)"}
{"smiles": "CCC(=O)c1ccc(OC(=O)/C=C/c2cc(OC)c(OC)c(OC)c2)cc1", "inhibition": "20.9% (inactive)"}
{"smiles": "COc1ccc(-c2csc(Cc3nc(O)cs3)n2)cc1", "inhibition": "66.3% (active)"}
{"smiles": "CCc1ccc(CNC(=O)C2CCCN(c3nc4ccccc4o3)C2)cc1", "note": "(configuration not stated)", "inhibition": "-5.94% (inactive)"}
{"smiles": "COc1ccc(-n2nc(C(=O)NCC(=O)N3CCC(C(N)=O)CC3)c3ccccc3c2=O)cc1OC", "inhibition": "-0.314% (inactive)"}
{"smiles": "CC(C)(C)c1cc(C(=O)NN)n(Cc2ccc(Cl)cc2Cl)n1", "inhibition": "-15% (inactive)"}
{"smiles": "CC(C)(C)C(=O)OCc1nc(-c2ccc(O)c(O)c2)cs1", "inhibition": "-5.74% (inactive)"}
{"smiles": "CCOC(=O)C(CCOc1cccc(CC)c1)C(=O)OCC", "inhibition": "0.162% (inactive)"}
{"smiles": "O=S(=O)(NCCc1ccc(F)cc1)c1cccc2cccnc12", "inhibition": "9.75% (inactive)"}
{"smiles": "COc1ccc(S(=O)(=O)N2CCOCC2)c(C)c1C", "inhibition": "3% (inactive)"}
{"smiles": "O=C(CN(C(=O)CNC(=O)c1cccs1)c1cccc(F)c1)NC1CCCCC1", "inhibition": "15.9% (inactive)"}
{"smiles": "CC(CN1CCOCC1)OC(=O)c1ccc(Cl)cc1Cl", "note": "(configuration not stated)", "inhibition": "-5.38% (inactive)"}
{"smiles": "COc1cccc(C(=O)N/N=C(\\C)c2cccc(NC(=O)c3ccc(F)cc3)c2)c1OC", "inhibition": "-21.2% (inactive)"}
{"smiles": "CC(C)(C)OC(=O)C[C@@H]1C/C=C\\C[C@@H](CC(=O)NCCO)C(=O)N[C@H](Cc2c[nH]c3ccccc23)COC1=O", "inhibition": "0.599% (inactive)"}
{"smiles": "Cc1cc(Cl)nc(NC(=O)Nc2cccc(Cl)c2)n1", "inhibition": "12.4% (inactive)"}
{"smiles": "CN1C=CC=C/C1=C1\\SC(=S)N(Cc2ccccc2)C1=O", "inhibition": "3.59% (inactive)"}
{"smiles": "Cc1ccc(NC(=O)C2CC2c2ccccc2)cc1", "note": "(configuration not stated)", "inhibition": "0.756% (inactive)"}
{"smiles": "CC(C)OC(=O)CN1C(=O)C(=O)c2ccccc21", "inhibition": "103% (active)"}
{"smiles": "CCOc1ccc(S(=O)(=O)Nc2ccc(S(=O)(=O)Nc3cc(OC)ccc3OC)cc2)cc1", "inhibition": "15.7% (inactive)"}
{"smiles": "O=C(Nc1c2c(nn1-c1cccc(Cl)c1)CS(=O)(=O)C2)c1cccs1", "inhibition": "-12.4% (inactive)"}
{"smiles": "O=C(O)C1CCCN(CCC=C(c2ccccc2)c2ccccc2)C1", "note": "(configuration not stated)", "inhibition": "6.7% (inactive)"}
{"smiles": "COc1ccc(CCNC(=S)NC(=O)/C=C/c2ccc(C)cc2)cc1OC", "inhibition": "-38% (inactive)"}
{"smiles": "COc1ccc(/C=N/N=C2/C(=O)Nc3ccccc32)cc1O", "inhibition": "-11.9% (inactive)"}
{"smiles": "CSc1cc(C)n(-c2ccccc2C)c(=S)c1C(C)=O", "inhibition": "7.52% (inactive)"}
{"smiles": "COc1cc(Nc2nc3ccc(Cl)cc3n3cnnc23)cc(OC)c1OC", "inhibition": "-3.66% (inactive)"}
{"smiles": "Cc1ccc(C(=O)OC(C)CN2CCOCC2)cc1", "note": "(configuration not stated)", "inhibition": "-14.4% (inactive)"}
{"smiles": "COC(=O)c1ccc(NCC(=O)N2CCCCCC2)cc1", "inhibition": "-5.46% (inactive)"}
{"smiles": "CNC(=O)c1sc(NCc2ccccc2OC)nc1C", "inhibition": "-1.64% (inactive)"}
{"smiles": "Cc1cnc(NC(=O)c2ccccn2)s1", "inhibition": "9.6% (inactive)"}
{"smiles": "CC1=C(C(=O)Nc2cc(C)ccn2)C(c2cnn(C)c2)C2=C(CC(c3ccccc3)CC2=O)N1", "note": "(configuration not stated)", "inhibition": "-2.45% (inactive)"}
{"smiles": "COc1cc(/C=C2/SC(=S)N(Cc3ccccc3)C2=O)cc(OC)c1O", "inhibition": "44.9% (active)"}
{"smiles": "O=[N+]([O-])c1cc(S(=O)(=O)CCCN2CCOCC2)ccc1F", "inhibition": "-24.6% (inactive)"}
{"smiles": "COc1cccc(CNC(=O)C(=O)NCCC2CCCCN2S(=O)(=O)c2ccc(C)cc2)c1", "note": "(configuration not stated)", "inhibition": "-56.9% (inactive)"}
{"smiles": "O=C1Oc2ccccc2C(=O)/C1=C/c1ccccc1O", "inhibition": "3.82% (inactive)"}
{"smiles": "O=C(COC(=O)CCc1nc2ccccc2c(=O)[nH]1)Nc1ccc(N2CCOCC2)cc1", "inhibition": "5.92% (inactive)"}
{"smiles": "O=C(NC1CCCCC1)C1CCC(CNS(=O)(=O)c2ccccc2)CC1", "note": "(configuration not stated)", "inhibition": "-0.098% (inactive)"}
{"smiles": "COc1ccc(N2CCN(C(=O)CCSCc3ccccc3F)CC2)cc1", "inhibition": "-13.7% (inactive)"}
{"smiles": "COc1cc(NS(=O)(=O)c2ccc3ccccc3c2)c2ncccc2c1", "inhibition": "65.3% (active)"}
{"smiles": "COCC(C)OC(=O)c1c(N)n(CCCN2CCOCC2)c2nc3ccccc3nc12", "note": "(configuration not stated)", "inhibition": "10.9% (inactive)"}
{"smiles": "CCCCC(=O)Nc1c2c(nn1-c1ccc([N+](=O)[O-])cc1)CS(=O)(=O)C2", "inhibition": "9.67% (inactive)"}
{"smiles": "COc1ccc(C(=O)NCC(=O)N/N=C/c2ccc([N+](=O)[O-])o2)cc1OC", "inhibition": "-1.61% (inactive)"}
